Experimental data reported in PubChem BioAssay (NCI).
This is part of a sample that, as a whole, favours compounds with a hit. Of some 83,000 tested, about 20% had one in any assay.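 Cells were grown in 96-well plates and exposed to the test compound at a single concentration for 48 hours; results are reported as percent growth, with values below 10 considered active.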 The source made the active and inactive calls.

What was measured:
Assay in all cases: NCI-60 one-dose screen, 48 h (100 = growth as untreated, 0 = no growth, -100 = all killed)
[1] = test system: SR leukemia; conditions: 10 µM unless noted
[2] = test system: RPMI-8226 leukemia; conditions: 10 µM unless noted
[3] = test system: OVCAR-8 ovarian; conditions: 10 µM unless noted
[4] = test system: OVCAR-5 ovarian; conditions: 10 µM unless noted
[5] = test system: OVCAR-4 ovarian; conditions: 10 µM
[6] = test system: IGROV1 ovarian; conditions: 10 µM unless noted
[7] = test system: OVCAR-3 ovarian; conditions: 10 µM unless noted
[8] = test system: NCI/ADR-RES ovarian; conditions: 10 µM unless noted
[9] = test system: HS 578T breast; conditions: 10 µM unless noted
[10] = test system: SK-OV-3 ovarian; conditions: 10 µM unless noted

Measured: growth

CCOC(=O)c1nn(C2CCCCO2)c2ccc(NS(=O)(=O)c3ccc(C)cc3)cc12 (centres undefined)
inactive: [1] 107% | [2] 98.3% | [3] 96.9% | [4] 110% | [5] 87.2% | [6] 102% | [7] 104% | [8] 99.6%

CC1(C(=O)O)CCC(N)(C(=O)O)C1(C)C (centres undefined)
inactive: [1] 105% | [2] 91.9% | [3] 111% | [4] 115% | [5] 104% | [6] 108% | [7] 102% | [9] 127% | [8] 118%

O=C1CC(c2ccc3c(c2)OCO3)Nc2ccccc21 (centres undefined)
inactive: [1] 19% | [2] 15.4% | [3] 22.3% | [4] 54.3% | [5] 51.7% | [6] 53.5% | [9] 20.2%
active: [8] 1.78%

Fc1ccc(NC(=S)c2ccccc2)cc1
inactive: [1] 102% | [2] 89% | [3] 102% | [4] 94.5% | [5] 100% | [6] 106% | [8] 108%

Nc1cc(NN=C(c2ccc(O)cc2)c2ccc(O)cc2)c([N+](=O)[O-])cc1[N+](=O)[O-]
inactive: [1] 39.2% | [2] 74.3% | [5] 76.1% | [7] 82% | [9] 71.4%
active: [3] -75.8% | [4] -50.9% | [8] 7.33%

CCN(CCNc1ccc(C)c2sc3cc(Cl)ccc3c(=O)c12)CC(C)O (centres undefined)
active: [2] -23.2%
inactive: [1] 12.3% | [3] 58.3% | [4] 79.9% | [5] 77% | [7] 60.6% | [9] 63.2% | [8] 74.8%

CC(=O)OC[C@]12CC[C@@H]([C@@H](C)C(N)=O)[C@@H]1[C@H]1CC[C@@H]3[C@@]4(C)CC[C@H](OC(C)=O)C(C)(C)[C@@H]4CC[C@@]3(C)[C@]1(C)CC2
active: [2] -18.3% [100 µM] | [3] -31.7% [100 µM] | [4] -77.4% [100 µM] | [10] -11.9% [100 µM] | [6] -71.3% [100 µM] | [7] -76.2% [100 µM] | [9] -33% [100 µM] | [8] -57.3% [100 µM]
inactive: [1] 10.8% [100 µM]

C#CCNC(=O)CC[C@@H](C)[C@H]1CC[C@H]2[C@@H]3CC[C@@H]4CC(=O)CC[C@]4(C)[C@H]3CC[C@]12C
active: [2] -32.9% [100 µM] | [3] -21.7% [100 µM] | [4] -45.4% [100 µM] | [6] -64% [100 µM] | [7] -72.6% [100 µM] | [9] -28.3% [100 µM] | [8] -28.7% [100 µM]
inactive: [1] 24.9% [100 µM] | [10] 11.3% [100 µM]

Cc1ccc(NCCN2CCCCC2)c2c(=O)c3ccccc3sc12
active: [2] -17.1% | [9] -8.32%
inactive: [1] 15.3% | [3] 29.2% | [4] 43.2% | [5] 56.9% | [7] 58.5% | [8] 42%

C[C@]12CCc3nc(Nc4ccccc4)sc3C1=CC[C@@H]1[C@@H]2CC[C@]2(C)/C(=N/NC(N)=S)CC[C@@H]12
inactive: [1] 13.1% | [3] 56.9% | [4] 91.5% | [5] 35.9% | [6] 69.1% | [8] 53.6%
active: [2] -1.05%

N#C/C(C(=O)c1ccccc1)=C1/C(=O)Nc2ccccc21
inactive: [1] 112% | [2] 112% | [3] 97.2% | [4] 101% | [10] 85.3% | [6] 86.1% | [7] 108% | [9] 91.4% | [8] 103%

Cc1cnc(N)nc1OCCNC(=O)c1cccc(-c2ccc(S(=O)(=O)Nc3ccc4c(c3)N(C(=O)C3CC3)CCC4)cc2)c1
inactive: [1] 104% | [2] 42.7% | [3] 67.4% | [4] 105% | [10] 98.8% | [6] 74% | [7] 79.5% | [9] 75.3% | [8] 102%

Cc1cnc(N)nc1OCC(C)(C)CNC(=O)c1cccc(-c2ccc(S(=O)(=O)Nc3ccc4c(c3)N(C(=O)C3CC3)CCC4)cc2)c1
inactive: [1] 79.9% | [2] 44.6% | [3] 62.3% | [4] 79.4% | [10] 68.2% | [6] 63.4% | [7] 68.2% | [9] 64.4% | [8] 105%

O=c1cc(-c2ccccc2)oc2cc(OCc3cn(Cc4ccc(F)cc4)nn3)cc(O)c12
inactive: [1] 96.8% [100 µM] | [2] 93.7% [100 µM] | [3] 20.4% [100 µM] | [4] 83.7% [100 µM] | [10] 20.6% [100 µM] | [6] 31.2% [100 µM] | [7] 61.7% [100 µM] | [8] 43.2% [100 µM]
active: [9] 9.08% [100 µM]

CCOc1ccc(S(=O)(=O)Nc2ccc3c(c2)N(S(=O)(=O)CC)CCC3)cc1
inactive: [1] 97.6% | [2] 77.1% | [3] 77.5% | [4] 94.6% | [10] 72.7% | [6] 71.3% | [7] 54.3% | [9] 80.7% | [8] 89.9%

C=C(C)[C@@H]1CC[C@]2(C(=O)OC)CC[C@]3(C)[C@H](CC[C@@H]4[C@@]5(C)CC/C(=N\OCCC(=NCCC#N)NOCCC#N)C(C)(C)[C@@H]5CC[C@]43C)[C@@H]12
inactive: [3] 13.2% [100 µM] | [4] 50.6% [100 µM] | [10] 34.6% [100 µM] | [6] 18.8% [100 µM] | [9] 24.3% [100 µM] | [8] 17.1% [100 µM]
active: [1] 1.86% [100 µM] | [2] 3.28% [100 µM] | [7] -34.5% [100 µM]

C=C(C)[C@@H]1CC[C@]2(C(=O)N3CCN(C)CC3)CC[C@]3(C)[C@H](CC[C@@H]4[C@@]5(C)C/C(=C/c6ccncc6)[C@H](O)C(C)(C)[C@@H]5CC[C@]43C)[C@@H]12
active: [1] -14.3% [100 µM] | [2] -26.6% [100 µM] | [3] -57.9% [100 µM] | [4] 7.38% [100 µM] | [10] 0.185% [100 µM] | [6] -23.5% [100 µM] | [7] -50% [100 µM] | [9] -19.5% [100 µM] | [8] -64% [100 µM]

C=C(CC(=O)OC)C(C)=O
inactive: [1] 112% | [2] 120% | [3] 107% | [4] 112% | [10] 103% | [6] 101% | [7] 106% | [9] 96.5% | [8] 113%

CC(C)[C@H]1CCC2=C3CC[C@]45OC(=O)[C@@]6(CCC(C)(C)C[C@H]64)CC[C@@]5(C)[C@]3(C)CC[C@@]21C
inactive: [1] 60.3% [100 µM] | [2] 58.2% [100 µM] | [3] 70.3% [100 µM] | [4] 107% [100 µM] | [10] 75.3% [100 µM] | [6] 61% [100 µM] | [7] 80.2% [100 µM] | [9] 61.6% [100 µM] | [8] 81.9% [100 µM]

CCOC(=O)c1nc2c3ccccc3ccn2c1C(=O)OC
inactive: [1] 130% | [2] 86.9% | [3] 100% | [4] 89.5% | [10] 94% | [6] 94.3% | [7] 106% | [9] 105% | [8] 102%

CC1(C)C(=NO)C(C)(C)C1=NO
inactive: [1] 103% | [2] 76.2% | [3] 113% | [4] 103% | [5] 115% | [8] 106%

CC1(C)CC[C@]2(C(=O)O)CC[C@]3(C)C(=CC[C@@H]4[C@@]5(C)C/C(=C/c6ccco6)C(=O)C(C)(C)[C@@H]5CC[C@]43C)[C@@H]2C1
inactive: [1] 21.7% [100 µM]
active: [2] 0.316% [100 µM] | [3] 9.39% [100 µM] | [4] -64.2% [100 µM] | [10] 0.149% [100 µM] | [6] -38.7% [100 µM] | [7] -70% [100 µM] | [9] -5.24% [100 µM] | [8] -12.6% [100 µM]

CC[C@]12C=CCN3CC[C@@]4(c5ccc(OC)cc5N(C)[C@H]4[C@@](O)(C(=O)OC)[C@@H]1OC(=O)CCC(=O)O[C@H]1CC[C@H]4[C@@H]5CCC6=CC(=O)CC[C@@H]6[C@H]5CC[C@]14C)[C@@H]32
active: [2] -22.1% [100 µM] | [6] -46.3% [100 µM] | [7] 8.48% [100 µM] | [9] 4.75% [100 µM]
inactive: [1] 10.5% [100 µM] | [3] 26.4% [100 µM] | [4] 23.7% [100 µM] | [10] 13.2% [100 µM] | [8] 10.8% [100 µM]

C=C(C)[C@@H]1CC[C@]2(C(N)=O)CC[C@]3(C)[C@H](CC[C@@H]4[C@@]5(C)C/C(=C/c6cccnc6)[C@H](O)C(C)(C)[C@@H]5CC[C@]43C)[C@@H]12
inactive: [1] 12.8% [100 µM] | [2] 13.1% [100 µM] | [3] 21.9% [100 µM] | [4] 14.1% [100 µM] | [10] 31.6% [100 µM] | [6] 17.5% [100 µM] | [7] 29.1% [100 µM] | [9] 43.2% [100 µM] | [8] 11.3% [100 µM]
